Data reported in PubChem BioAssay AID1159580 (chemical genetic matrix, 2015).
Values joined by “and” are separate entries in the source; they are usually repeats but may differ in a detail not shown here. Equal values may be shown once. About 2,000 (36%) of roughly 5,500 compounds were called active. Inconclusive results (about 18%) are left out. Rule as the data show it: active = normalized growth mostly below about 0.91 (no sharp cut-off); inconclusive = no clear call, values can overlap the other calls; inactive = mostly above about 0.92. The list shows a part of the results.

Test: chemical genetic growth profiling, strain panel (AID 1159580);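 also: tested at 20 µM; growth read once vehicle control cultures reached saturation at 30 °C; 1 = growth at the plate median or of vehicle wells; lower values mean less growth of the strain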
Conditions: growth OD
[1] = S. cerevisiae deletion strains, locus YBR229C, strain ROT2, active compounds read low
[2] = S. cerevisiae deletion strains, locus YDL101C, strain DUN1, active compounds read low
[3] = S. cerevisiae deletion strains, locus YDR150W, strain NUM1, active compounds read low
[4] = S. cerevisiae deletion strains, locus YEL061C, strain CIN8, active compounds read low
[5] = S. cerevisiae deletion strains, locus YGR078C, strain PAC10, active compounds read low
[6] = S. cerevisiae deletion strains, locus YHR030C, strain SLT2, active compounds read low
[7] = S. cerevisiae deletion strains, locus YJR043C, strain POL32, active compounds read low
[8] = S. cerevisiae deletion strains, locus YJR075W, strain HOC1, active compounds read low
[9] = S. cerevisiae deletion strains, locus YLR039C, strain RIC1, active compounds read low
[10] = S. cerevisiae deletion strains, locus YLR262C, strain YPT6, active compounds read low
[11] = S. cerevisiae deletion strains, locus YMR307W, strain GAS1, active compounds read low
[12] = S. cerevisiae deletion strains, locus YNL153C, strain GIM3, active compounds read low
[13] = S. cerevisiae deletion strains, locus YPL055C, strain LGE1, active compounds read low
[14] = S. cerevisiae deletion strains, locus YPL241C, strain CIN2, active compounds read low
[15] = S. cerevisiae strains, strain wild type, active compounds read low
[16] = S. cerevisiae deletion strains, locus YAL013W, strain DEP1, active compounds read low
[17] = S. cerevisiae deletion strains, locus YCL061C, strain MRC1, active compounds read low
[18] = S. cerevisiae deletion strains, locus YDL134C, strain PPH21, active compounds read low
[19] = S. cerevisiae deletion strains, locus YHR087W, strain rtc3, active compounds read low
[20] = S. cerevisiae deletion strains, locus YJL187C, strain SWE1, active compounds read low
[21] = S. cerevisiae deletion strains, locus YLR058C, strain SHM2 (second series), active compounds read low
[22] = S. cerevisiae deletion strains, locus YLR085C, strain ARP6, active compounds read low
[23] = S. cerevisiae deletion strains, locus YML094W, strain GIM5, active compounds read low
[24] = S. cerevisiae deletion strains, locus YMR219W, strain ESC1, active compounds read low
[25] = S. cerevisiae deletion strains, locus YMR263W, strain SAP30, active compounds read low
[26] = S. cerevisiae deletion strains, locus YNL298W, strain CLA4 (second series), active compounds read low
[27] = S. cerevisiae deletion strains, locus YNL322C, strain KRE1, active compounds read low
[28] = S. cerevisiae deletion strains, locus YNR030W, strain Alg12, active compounds read low
[29] = S. cerevisiae deletion strains, locus YPR135W, strain CTF4, active compounds read low

Measured: normalized growth

O=c1ccn([C@@H]2O[C@H](COP(=O)(O)OP(=O)(O)OP(=O)(O)O)[C@@H](O)[C@H]2O)c(=O)[nH]1
inactive: S. cerevisiae deletion strains, locus YBR021W, strain FUR4, active compounds read low 1.06 | [1] 1.02 | S. cerevisiae deletion strains, locus YCL029C, strain bik1, active compounds read low 0.999 | S. cerevisiae deletion strains, locus YDL035C, strain GPR1, active compounds read low 1.02 | S. cerevisiae deletion strains, locus YDL074C, strain BRE1, active compounds read low 1.04 | [2] 1.02 | S. cerevisiae deletion strains, locus YDL185W, strain tfp1, active compounds read low 0.974 | S. cerevisiae deletion strains, locus YDL192W, strain arf1, active compounds read low 0.991 | S. cerevisiae deletion strains, locus YDR101C, strain arx1, active compounds read low 1.03 | [3] 1.02 | S. cerevisiae deletion strains, locus YDR162C, strain NBP2, active compounds read low 1.01 | S. cerevisiae deletion strains, locus YDR318W, strain mcm21, active compounds read low 1 | S. cerevisiae deletion strains, locus YDR388W, active compounds read low 0.988 | S. cerevisiae deletion strains, locus YDR502C, strain sam2, active compounds read low 0.993 | [4] 1.01 | S. cerevisiae deletion strains, locus YER110C, active compounds read low 0.954 | S. cerevisiae deletion strains, locus YER155C, strain BEM2, active compounds read low 1.02 | S. cerevisiae deletion strains, locus YER167W, strain BCK2, active compounds read low 1.02 | S. cerevisiae deletion strains, locus YGL078C, strain dbp3, active compounds read low 0.984 | S. cerevisiae deletion strains, locus YGL086W, strain mad1, active compounds read low 0.996 | S. cerevisiae deletion strains, locus YGL248W, strain PDE1, active compounds read low 1.02 | [5] 1.02 | S. cerevisiae deletion strains, locus YGR135W, strain pre9, active compounds read low 0.946 | S. cerevisiae deletion strains, locus YGR252W, strain gcn5, active compounds read low 0.975 | [6] 1.01 and 1.04 | S. cerevisiae deletion strains, locus YHR079C, strain IRE1 (second series), active compounds read low 1 | S. cerevisiae deletion strains, locus YHR079C, strain IRE1, active compounds read low 1.04 | S. cerevisiae deletion strains, locus YHR094C, strain hxt1, active compounds read low 0.996 | S. cerevisiae deletion strains, locus YHR129C, strain ARP1, active compounds read low 1.02 | S. cerevisiae deletion strains, locus YHR200W, strain rpn10, active compounds read low 1 | S. cerevisiae deletion strains, locus YIL066C, strain RNR3, active compounds read low 1.03 | S. cerevisiae deletion strains, locus YIL073C, strain SPO22, active compounds read low 0.962 | S. cerevisiae deletion strains, locus YIL125W, strain kgd1, active compounds read low 1.01 | S. cerevisiae deletion strains, locus YIR030C, strain dcg1, active compounds read low 0.996 | S. cerevisiae deletion strains, locus YJL095W, strain BCK1, active compounds read low 1.04 | S. cerevisiae deletion strains, locus YJL134W, strain LCB3, active compounds read low 1.01 | S. cerevisiae deletion strains, locus YJL168C, strain set2, active compounds read low 0.98 | S. cerevisiae deletion strains, locus YJL187C, strain SWE1 (second series), active compounds read low 1.03 | [7] 1.04 | S. cerevisiae deletion strains, locus YJR066W, strain TOR1, active compounds read low 1.01 | [8] 1 | S. cerevisiae deletion strains, locus YKL009W, strain mrt4, active compounds read low 0.979 | S. cerevisiae deletion strains, locus YKL068W, active compounds read low 1.02 | S. cerevisiae deletion strains, locus YKL085W, strain MDH1 (second series), active compounds read low 1.01 | S. cerevisiae deletion strains, locus YKL085W, strain MDH1, active compounds read low 1.01 | S. cerevisiae deletion strains, locus YKR001C, strain vps1, active compounds read low 0.99 | [9] 1.04 | S. cerevisiae deletion strains, locus YLR058C, strain SHM2, active compounds read low 1.01 | S. cerevisiae deletion strains, locus YLR102C, strain apc9, active compounds read low 1 | S. cerevisiae deletion strains, locus YLR113W, strain HOG1, active compounds read low 1.05 | [10] 1.03 | S. cerevisiae deletion strains, locus YLR268W, strain sec22, active compounds read low 0.988 | S. cerevisiae deletion strains, locus YLR330W, strain CHS5, active compounds read low 1.01 | S. cerevisiae deletion strains, locus YLR342W, strain FKS1 (second series), active compounds read low 1.03 | S. cerevisiae deletion strains, locus YLR371W, strain rom2, active compounds read low 0.998 | S. cerevisiae deletion strains, locus YLR418C, strain cdc73, active compounds read low 0.976 | S. cerevisiae deletion strains, locus YML016C, strain PPZ1, active compounds read low 1.01 | S. cerevisiae deletion strains, locus YML032C, strain rad52, active compounds read low 0.972 | S. cerevisiae deletion strains, locus YML124C, strain tub3, active compounds read low 0.995 | S. cerevisiae deletion strains, locus YMR078C, strain ctf18, active compounds read low 1 | S. cerevisiae deletion strains, locus YMR223W, strain ubp8, active compounds read low 0.977 | [11] 0.976 | S. cerevisiae deletion strains, locus YNL067W, strain RPL9B, active compounds read low 1.04 | [12] 1.04 | S. cerevisiae deletion strains, locus YNL183C, strain NPR1, active compounds read low 1.04 | S. cerevisiae deletion strains, locus YNL233W, strain BNI4, active compounds read low 1.04 | S. cerevisiae deletion strains, locus YNL250W, strain rad50, active compounds read low 0.989 | S. cerevisiae deletion strains, locus YNL271C, strain bni1, active compounds read low 0.998 | S. cerevisiae deletion strains, locus YNL298W, strain CLA4, active compounds read low 0.98 | S. cerevisiae deletion strains, locus YNL307C, strain MCK1, active compounds read low 0.994 | S. cerevisiae deletion strains, locus YNR052C, strain pop2, active compounds read low 0.995 | S. cerevisiae deletion strains, locus YOL012C, strain htz1 0.439 | S. cerevisiae deletion strains, locus YOL147C, strain pex11, active compounds read low 0.99 | S. cerevisiae deletion strains, locus YOR061W, strain CKA2, active compounds read low 1.01 | S. cerevisiae deletion strains, locus YOR069W, strain VPS5, active compounds read low 1.01 | S. cerevisiae deletion strains, locus YOR136W, strain idh2, active compounds read low 0.997 | S. cerevisiae deletion strains, locus YOR144C, strain elg1, active compounds read low 0.992 | S. cerevisiae deletion strains, locus YOR184W, strain ser1, active compounds read low 0.965 | S. cerevisiae deletion strains, locus YOR231W, strain MKK1, active compounds read low 1.07 | S. cerevisiae deletion strains, locus YOR316C, strain cot1, active compounds read low 1 | [13] 1.04 | [14] 0.998 | S. cerevisiae deletion strains, locus YPL256C, strain CLN2, active compounds read low 1.03 | S. cerevisiae deletion strains, locus YPR119W, strain clb2, active compounds read low 1 | S. cerevisiae deletion strains, locus YPR141C, strain kar3, active compounds read low 1.01 | S. cerevisiae deletion strains, locus YPR163C, strain tif3, active compounds read low 1.02 | S. cerevisiae deletion strains, locus YPR167C, strain met16, active compounds read low 1 | S. cerevisiae deletion strains, strain wtn01, active compounds read low 0.977 | [15] 1.01

CSc1nc2ccc(NC(=O)c3c(-c4ccccc4)noc3C)cc2s1
active: [10] 0.787
inactive: [16] 0.971 | [1] 1.01 | [17] 0.99 | [2] 1.01 | [18] 1 | [3] 0.896 | [4] 1 | [5] 0.984 | [6] 0.897 | [19] 1 | [20] 1 | [7] 0.999 | [8] 1 | [9] 0.888 | [21] 0.996 | [22] 0.85 | [23] 0.974 | [24] 1 | [25] 0.945 | [11] 0.961 | S. cerevisiae deletion strains, locus YNL128W, strain TEP1, active compounds read low 1 | [12] 1.01 | [26] 1 | [27] 0.998 | [28] 1 | [13] 0.926 | [14] 1 | [29] 0.921 | [15] 1.01

Cc1onc(-c2ccccc2Cl)c1C(=O)Nc1ccc2c(c1)OCO2
inactive: [16] 0.993 | [1] 1.02 | [2] 1 | [18] 0.985 | [3] 0.935 | [4] 1.01 | [5] 1 | S. cerevisiae deletion strains, locus YGR229C, strain SMI1, active compounds read low 0.997 | [6] 1.08 | [19] 1.01 | [20] 1.01 | [7] 1.03 | [8] 1.01 | [9] 0.971 | [21] 1.02 | [22] 0.997 | [10] 0.99 | [23] 1.02 | [24] 1 | [25] 0.919 | [11] 1.01 | [12] 1 | [26] 1.04 | [27] 0.995 | [28] 1.03 | [13] 0.888 | [14] 1.01 | [29] 1.14

Cc1onc(-c2ccccc2Cl)c1C(=O)Nc1ccc(S(=O)(=O)Nc2nccs2)cc1
inactive: [16] 1.01 | [1] 1.01 | [17] 0.985 | [2] 0.977 | [18] 0.976 | [3] 0.972 | [4] 1.01 | [5] 1.01 | [6] 0.982 | [19] 0.968 | [20] 1 | [7] 0.966 | [8] 1 | S. cerevisiae deletion strains, locus YKL190W, strain CNB1, active compounds read low 0.989 | [9] 0.975 | [21] 0.982 | [22] 1.05 | [10] 0.97 | [23] 1.03 | [24] 0.999 | [25] 1 | [12] 0.98 | [26] 0.949 | [27] 0.995 | [28] 0.996 | S. cerevisiae deletion strains, locus YOL006C, strain TOP1, active compounds read low 0.926 | [13] 1.05 | [14] 1.01 | [29] 0.932 | [15] 0.968
